Where “and” joins values, the source holds several entries; their conditions need not be identical. Identical values can stand only once. Hit rate of the full screen: of about 5,500 compounds, about 2,000 (36%) were called active. About 18% were inconclusive and are not listed. Cut-off read from the data, not from the text of the source: active = normalized growth mostly below about 0.91 (no sharp cut-off); inconclusive = no clear call, values can overlap the other calls; inactive = mostly above about 0.92. The list shows a part of the results.
Assay: chemical genetic growth profiling, strain panel (AID 1159580);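 note: tested at 20 µM; growth read once vehicle control cultures reached saturation at 30 °C; 1 = growth at the plate median or of vehicle wells; lower values mean less growth of the strain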
Details: S. cerevisiae deletion strains, growth OD

Measured: normalized growth

CC(=O)OCC(=O)[C@@]1(O)CCC2C3C[C@H](C)C4=CC(=O)C=CC4(C)C3[C@@H](O)CC21C (stereo partly specified)
inactive: locus YAL013W, strain DEP1, stronger effect = lower value 1.01 | locus YAL021C, strain ccr4, stronger effect = lower value 1.03 | locus YAL026C, strain drs2, stronger effect = lower value 1.03 | locus YAL030W, strain snc1, stronger effect = lower value 1.01 | locus YBL061C, strain skt5, stronger effect = lower value 1.01 | locus YBR009C, strain hhf1, stronger effect = lower value 0.985 | locus YBR021W, strain FUR4, stronger effect = lower value 0.968 | locus YBR023C, strain chs3, stronger effect = lower value 1.02 | locus YBR171W, strain sec66, stronger effect = lower value 1.03 | locus YBR229C, strain ROT2, stronger effect = lower value 1.01 | locus YBR231C, strain swc5, stronger effect = lower value 1.01 | locus YBR279W, strain paf1, stronger effect = lower value 1.01 | locus YCL011C, strain gbp2, stronger effect = lower value 1.02 | locus YCL016C, strain dcc1, stronger effect = lower value 1.01 | locus YCL029C, strain bik1, stronger effect = lower value 1.01 | locus YCL061C, strain MRC1, stronger effect = lower value 1.03 | locus YCL069W, strain vba3, stronger effect = lower value 1.03 | locus YCR088W, strain abp1, stronger effect = lower value 1.02 | locus YDL005C, strain med2, stronger effect = lower value 1.01 | locus YDL035C, strain GPR1, stronger effect = lower value 1.01 | locus YDL040C, strain nat1, stronger effect = lower value 1.01 | locus YDL074C, strain BRE1, stronger effect = lower value 0.994 | locus YDL101C, strain DUN1, stronger effect = lower value 1.01 | locus YDL134C, strain PPH21, stronger effect = lower value 1.01 | locus YDL185W, strain tfp1, stronger effect = lower value 1.01 | locus YDL192W, strain arf1, stronger effect = lower value 1 | locus YDR001C, strain nth1, stronger effect = lower value 1.01 | locus YDR069C, strain doa4, stronger effect = lower value 1.02 | locus YDR101C, strain arx1, stronger effect = lower value 1 | locus YDR137W, strain rgp1, stronger effect = lower value 1.03 | locus YDR150W, strain NUM1, stronger effect = lower value 1.01 | locus YDR159W, strain sac3, stronger effect = lower value 0.995 | locus YDR162C, strain NBP2, stronger effect = lower value 0.992 | locus YDR195W, strain ref2 1.01 | locus YDR297W, strain sur2, stronger effect = lower value 0.994 | locus YDR318W, strain mcm21, stronger effect = lower value 1.01 | locus YDR334W, strain swr1, stronger effect = lower value 1.02 | locus YDR335W, strain msn5, stronger effect = lower value 1.02 | locus YDR388W, stronger effect = lower value 1.01 | locus YDR392W, strain spt3, stronger effect = lower value 1.03 | locus YDR502C, strain sam2, stronger effect = lower value 0.989 | locus YEL003W, strain gim4, stronger effect = lower value 1.02 | locus YEL037C, strain rad23, stronger effect = lower value 1.02 | locus YEL061C, strain CIN8 (second series), stronger effect = lower value 1.02 | locus YEL061C, strain CIN8, stronger effect = lower value 1.01 | locus YER015W, strain faa2, stronger effect = lower value 1.01 | locus YER016W, strain bim1, stronger effect = lower value 1.03 | locus YER110C, stronger effect = lower value 1.01 | locus YER111C, strain swi4, stronger effect = lower value 1.02 | locus YER155C, strain BEM2 (second series), stronger effect = lower value 1.05 | locus YER155C, strain BEM2, stronger effect = lower value 1.01 | locus YER167W, strain BCK2, stronger effect = lower value 1.01 | locus YFR010W, strain ubp6, stronger effect = lower value 0.996 | locus YGL078C, strain dbp3, stronger effect = lower value 1 | locus YGL086W, strain mad1, stronger effect = lower value 1.02 | locus YGL167C, strain pmr1, stronger effect = lower value 1.02 | locus YGL173C, strain kem1, stronger effect = lower value 1.03 | locus YGL227W, strain vid30, stronger effect = lower value 1.02 | locus YGL240W, strain doc1, stronger effect = lower value 1 | locus YGL248W, strain PDE1, stronger effect = lower value 1 | locus YGL253W, strain hxk2, stronger effect = lower value 1.01 | locus YGR078C, strain PAC10, stronger effect = lower value 0.996 | locus YGR135W, strain pre9, stronger effect = lower value 0.982 | locus YGR229C, strain SMI1, stronger effect = lower value 1 | locus YGR252W, strain gcn5, stronger effect = lower value 1.03 | locus YHR013C, strain ard1, stronger effect = lower value 1.03 | locus YHR027C, strain rpn1, stronger effect = lower value 1.01 | locus YHR030C, strain SLT2, stronger effect = lower value 1.01 | locus YHR079C, strain IRE1 (second series), stronger effect = lower value 1.01 | locus YHR079C, strain IRE1, stronger effect = lower value 1.02 | locus YHR094C, strain hxt1, stronger effect = lower value 1.01 | locus YHR129C, strain ARP1, stronger effect = lower value 1.02 | locus YHR142W, strain chs7, stronger effect = lower value 1.01 | locus YHR200W, strain rpn10, stronger effect = lower value 1 | locus YIL066C, strain RNR3, stronger effect = lower value 1.02 | locus YIL073C, strain SPO22, stronger effect = lower value 1.03 | locus YIL125W, strain kgd1, stronger effect = lower value 1.01 | locus YIR030C, strain dcg1, stronger effect = lower value 0.997 | locus YJL092W, strain hpr5, stronger effect = lower value 1.02 | locus YJL095W, strain BCK1 (second series), stronger effect = lower value 1.01 | locus YJL095W, strain BCK1, stronger effect = lower value 1.01 and 1.02 | locus YJL115W, strain asf1, stronger effect = lower value 1.02 | locus YJL129C, strain trk1, stronger effect = lower value 1.02 | locus YJL134W, strain LCB3, stronger effect = lower value 1 | locus YJL154C, strain vps35, stronger effect = lower value 1.02 | locus YJL164C, strain tpk1, stronger effect = lower value 1.01 | locus YJL166W, strain qcr8, stronger effect = lower value 1.01 | locus YJL168C, strain set2, stronger effect = lower value 1.01 | locus YJL187C, strain SWE1 (second series), stronger effect = lower value 1.02 | locus YJR043C, strain POL32, stronger effect = lower value 0.999 | locus YJR066W, strain TOR1, stronger effect = lower value 0.99

Source: PubChem BioAssay AID1159580 (chemical genetic matrix, 2015)
